PI5P4K alpha inh – PI5P4K alpha (human) kinase inhibition; PI5P4Kalpha enzyme, ADP-Glo luminescence, 60 min; active compounds read low; max response, %; 1.2% of 330,000 active; AID 652105; active = max response of -50% or lower; inconclusive = between -30% and -50%; inactive = -30% or higher; note: value at the top dose of about 77 µM
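Quantitative HTS of the MLSMR library against PI5P4Kalpha with substrate. ATP added last at 5 microM final; room temperature, 60 minutes. Remaining ATP depleted, ADP converted and read as luminescence.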
HP1b binding inh – HP1-beta chromodomain-methylated histone interaction inhibition. P83916. AlphaScreen HP1-beta / biotin-H3K9me3 peptide binding. Potency, µM (titrated, usually from 114 µM), hits mostly inhibitors. 0.56% of 390,000 active. AID 540317; note: nearly all actives have a fitted effect of over 70% in size
Target sequence (P83916 whole entry, looked up): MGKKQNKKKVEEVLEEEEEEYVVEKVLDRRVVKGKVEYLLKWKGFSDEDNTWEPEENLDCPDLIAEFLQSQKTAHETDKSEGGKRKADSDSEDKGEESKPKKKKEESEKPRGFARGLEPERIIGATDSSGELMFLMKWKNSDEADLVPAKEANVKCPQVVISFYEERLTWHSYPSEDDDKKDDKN
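AlphaScreen: HP1-beta (50 nM) preformed 30 min with biotin-H3(1-18)K9me3 peptide (50 nM) in PBS pH 7.4, 0.01% Tween-20. Compound added for 30 min at RT, then streptavidin donor/nickel chelate acceptor beads (10 ug/mL) for 30 min.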
BAZ2B inh – inhibitors of human BAZ2B bromodomain; Q9UIF8; AlphaScreen BAZ2B-H3K14Ac peptide displacement; Potency, µM (top dose mostly 114 µM), usual class: inhibitors; 4.4% of 360,000 active; note: nearly all actives have a fitted effect of over 60% in size
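AlphaScreen displacement of biotin-H3(5-23)K14Ac peptide (50 nM final) from BAZ2B (50 nM final) in PBS pH 7.4, 0.01% Tween-20; complex preformed 30 min RT, then compounds (top 110 uM) 30 min RT, beads 20 min dark.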
JMJD2A Tudor inh – JMJD2A Tudor domain (human) inhibition | AlphaScreen JMJD2A-Tudor / H3K4me3 peptide binding | O75164 | 4.4% of 390,000 active | AID 504339 | Potency, µM (doses to about 114 µM), hits mostly inhibitors; note: nearly all actives have a fitted effect of over 50% in size
G9a inh – blocks human histone lysine methyltransferase G9a | Potency, µM (series often up to 102 µM), most hits filed as inhibitors | Q96KQ7 | AID 504332 | G9a H3K9 monomethylation, AlphaScreen, 2 h | 8.8% of 350,000 active; note: nearly all actives have a fitted effect of over 75% in size
Target sequence (Q96KQ7 913-1193 limits assumed): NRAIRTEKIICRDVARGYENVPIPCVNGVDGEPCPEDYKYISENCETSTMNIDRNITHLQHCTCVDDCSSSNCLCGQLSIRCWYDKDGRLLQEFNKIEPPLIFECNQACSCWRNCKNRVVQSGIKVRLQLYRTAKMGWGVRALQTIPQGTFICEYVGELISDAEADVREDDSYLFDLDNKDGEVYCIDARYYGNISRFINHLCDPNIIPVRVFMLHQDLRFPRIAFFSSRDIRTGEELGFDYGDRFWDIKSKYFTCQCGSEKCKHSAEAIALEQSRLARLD
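Using a bead-based AlphaScreen, monomethylated H3K9 product from 2 h room-temperature reactions (G9a 20 nM, peptide 500 nM, SAM 20 uM) was detected with 0.5 ug/mL rabbit anti-H3K9me1 antibody.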
PLK1 PBD block – blocks phosphopeptide binding to human PLK1 polo-box domain; P53350; Plk1 PBD binding of FITC phosphopeptide, fluorescence polarization; Potency, µM, actives largely listed as inhibitors; 2.8% of 360,000 active; note: series mostly up to about 57 µM; nearly all actives have a fitted effect of over 65% in size
TbPYK inh – Trypanosoma brucei pyruvate kinase inhibition, cherry-pick confirmation | shares compounds with PLK1 PBD block | recombinant TbPYK, Kinase-Glo ATP luminescence | Potency, µM (top dose mostly 76.9 µM), hits mostly inhibitors | 67% of 890 active | AID 720569; note: nearly all actives have a fitted effect of over 70% in size
TbPYK orthogonal – orthogonal confirmation of Trypanosoma brucei pyruvate kinase inhibitors | recombinant TbPYK, ADP-Glo luminescence, 60 min | Potency, µM (series often up to 76.9 µM), usual class: inhibitors | 62% of 890 active | shares compounds with PLK1 PBD block; note: nearly all actives have a fitted effect of over 75% in size
A number is an active result; n = inactive; u = inconclusive; x = not tested or not shown; [ ] = dose if it differs, or a comment. An excerpt weighted towards active compounds, which were near 12% of everything screened. Unless noted, calls come from the whole dose curve; as a rule, active = well fitted curve in the direction sought with a large enough effect; inconclusive = small, poorly fitted or top-dose-only effect, or another doubt; inactive = no such curve, though single readings can be large; an effect the other way counts as inactive or inconclusive.

SMILES	PI5P4K alpha inh	HP1b binding inh	BAZ2B inh	JMJD2A Tudor inh	G9a inh	PLK1 PBD block	TbPYK inh	TbPYK orthogonal
CC1COCC(C)N1C1=C(Cl)C(=O)c2ccccc2C1=O (configuration not stated)	-69.7	12.6µM	x	3.16µM	x	13.4µM	u	u
Cc1[nH]cnc1C(=O)N/N=C/c1c(Cl)cccc1Cl	u	n	u	n	n[12.7 µM]	n	20µM	n
NC(=O)CN1C(=O)/C(=c2\sc3nc(=O)c(Cc4ccccc4)nn3c2=O)c2ccccc21	n	n	n	n	7.9µM	6µM	28µM	16µM
Cc1ccc(S(=O)(=O)NC(=O)C2(C)CCN2C(=O)c2cccc(F)c2)cc1 (configuration not stated)	n	x	x	x	x	n	x	x
Nc1nc2ccc(S(=O)(=O)N3CCCCC3)cc2s1	n	n	n	n	6.31µM	0.336µM	12.6µM	11.2µM
Cc1ccc[n+](CC(=O)Nc2ccc(N(C)C)cc2)c1	n	n	u	n	x	n	x	x
N#Cc1nc(Cc2ccccc2)oc1NCc1cccnc1	n	n	n	n	n	n	x	x
Cc1ccc(-n2nnnc2C(Cl)(Cl)c2nnnn2-c2ccc(C)cc2)cc1	x	u	u	n	u	1.06µM	1.58µM	2.24µM
Cc1cc(N=Cc2c(O)ccc3cc(Br)ccc23)no1	n	u	n	1.78µM	1.41µM	5.32µM	17.8µM	7.08µM
CC(=O)N1CCCc2cc(S(=O)(=O)Nc3ccc(C)c(F)c3)ccc21	x	n	n	n	n	x	x	x
CC(C)(C)CN1CCNC(=O)C1CC(=O)N1CCC(C(=O)N2CCOCC2)CC1 (configuration not stated)	n	n	n	n[11.4 µM]	n	n	x	x
Cc1cccc(CNC(=O)c2ccc(Cn3c(SCc4ccccc4)nc4cccnc43)cc2)c1	x	n	n	n	n	x	x	x
Cc1nc(NC(=O)c2ccco2)sc1C(=O)O	u	n	n	n	n	n	20µM	n
Cc1oc(-c2ccc(Cl)cc2)nc1CS(=O)CC(=O)N1CCN(c2cccc(C(F)(F)F)c2)CC1 (configuration not stated)	x	n	n	u	u	x	x	x
c1ccc(-c2nc(-c3ccco3)cs2)nc1	x	n	n	n	u	u	n	n
NNC(=O)c1sc2cc(C(F)(F)F)cnc2c1-c1cccs1	n	n	n	n	n	n	x	x
O=S(=O)(NCCC(c1ccc(F)cc1)c1ccco1)c1ccccc1 (configuration not stated)	n	u	n	u	u	21.2µM	n	n
CCOC(=O)C1=C(C)N=c2s/c(=C/c3cccc([N+](=O)[O-])c3O)c(=O)n2C1c1cc(OC)c(OC)c(OC)c1 (configuration not stated)	n	16µM	7.9µM	14µM	2.2µM	27µM	32µM	u
COC(=O)CNC(=O)/C=C/c1cc(Br)ccc1OC	n	n	n	n	n	n	x	x
Cc1cccc(NC(=O)c2cccc(S(=O)(=O)Nc3c(C)n(C)n(-c4ccccc4)c3=O)c2)c1	n	n	x	n	x	n	x	x
Cc1ccc(C)c(N2CCN(C(=O)Cn3c(=O)c4cccn4c4ccc(F)cc43)CC2)c1	x	n	u	n	n	x	x	x
CC(C)(C)c1n[nH]c(=S)n(/N=C/c2cccs2)c1=O	n	n	n	n	n	n	x	x
CCN1C(=O)/C(=C2/C=Cc3cc(C)ccc3N2CC)N(C)C1=S	n	u	40µM	16µM	11µM	n	35µM	n
CN(CC(=O)Nc1ccc(N2CCOCC2)cc1)C(=O)CSc1ccc(Br)cc1	n	n	n	n	x	u	x	x
Cc1ccc(S(=O)(=O)n2c([N+](=O)[O-])cnc2C)c(C)c1C	n	u	n	u	n	21.2µM	n	n
CCOC(=O)c1sc(N/N=C/c2ccccc2)nc1C	n	n	n	u	2µM	8.44µM	14.1µM	28.2µM
